697 NFkB inh: lowers PMA/ionomycin-induced NF-kB signal in 697 B cells. inhibition, % at 4 µM. 697 B-cell NF-kB luciferase reporter, 16 h. actives 0.33% (n = 330,000). AID 435022; in the data active means inhibition above about 35%
Jurkat NFkB inh: lowers PMA/ionomycin-induced NF-kB signal in Jurkat cells; PMA/ionomycin-induced NF-kB luciferase reporter, luminescence; inhibition, % at 4 µM; actives 0.53% (n = 330,000); in the data active means inhibition above about 50%
H9c2 TAG inh: triacylglycerol accumulation inhibition; H9c2 cells, Nile Red lipid (TAG) fluorescence; cells loaded with 200 µM oleic acid; inhibition, % at 12.5 µM; actives 0.66% (n = 230,000);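 active means pattern-corrected inhibition of lipid staining of at least 50% with the nuclear-stain viability signal not falling by more than 50%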;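 further: 0% = DMSO wells and 100% = triacsin C control wells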
Gli-Sufu block: blocks Gli-Sufu signaling in a luciferase reporter; Sufu-KO-LIGHT fibroblasts, Gli luciferase reporter luminescence; inhibition, % at 5 µM; actives 0.74% (n = 340,000); AID 588413;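 active means inhibition above about 55%, limit read from the data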;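 further: 0% = DMSO-treated cells and 100% = wells with medium but no cells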
aSyn UTR inh: MLPCN primary screen, SNCA 5' untranslated region | alpha-synuclein 5'UTR reporter, inhibitor activity | actives 0.82% (n = 300,000) | inhibition, % (tested at 7.5 µM); in the data active means inhibition above about 60%;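 further: H4 neuroglioblastoma cells stably carrying SNCA 5'UTR luciferase fusion; 0% = DMSO wells and 100% = positive control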
Shn3 3UTR inh: Schnurri-3 reporter inhibition in Clone20 osteoblasts; Clone20 osteoblast Shn3 3'UTR firefly luciferase, 24 h; inhibition, % at 12.5 µM; actives 0.52% (n = 360,000);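 active means mean inhibition of at least 75% with every replicate also reaching 75%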;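 further: 0% = median of neutral control wells and 100% = pilot-screen positive control compound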
697 NFkB conf: inhibitors of the PMA/ionomycin-induced NF-kB reporter in 697 B cells, retest. actives 35% (n = 2,000). 697 B-cell NF-kB luciferase, 16 h. inhibition, % at 4 µM. shares compounds with 697 NFkB inh. AID 449746; in the data active means inhibition mostly above about 28%, no sharp cut-off; inactive means mostly below about 22%
Gli antag conf: confirmation of Gli-SUFU pathway antagonists. shares compounds with Gli-Sufu block. Sufu-KO-LIGHT cells, Gli luciferase reporter, luminescence. inhibition, % at 5 µM. actives 40% (n = 2,500). AID 602428;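 active means mean inhibition at 5 µM reaching about 45%, limit read from the data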;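 further: plate controls were DMSO-treated cells for no effect and wells lacking cells for full effect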
SufuKO cytotox: cytotoxic in Gli-SUFU antagonist counter-screen; shares compounds with Gli-Sufu block; Sufu-KO-LIGHT cells cytotoxicity, ATP luminescence; cytotoxicity, % at 5 µM; actives 32% (n = 2,500); AID 651994;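 active means mean cytotoxicity at 5 µM above about 25%, limit read from the data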;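 further: cells exposed to compound overnight for roughly 16 to 18 hours; plate controls were DMSO wells with cells for no effect and medium without cells for full effect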
Wnt3a cs: Wnt3a reporter inhibition counter-screen; shares compounds with Gli-Sufu block; Wnt-LIGHT cells, Wnt3a-driven luciferase reporter, luminescence; actives 20% (n = 2,500); inhibition, % at 6.25 µM;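 active means mean inhibition above about 25%, limit read from the data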
Starred values were filed as active, the others as inactive; i = inactive; · = not tested or not shown. A selection: hits, their analogues and other compounds. The true share with any hit is near 2.3%.

SMILES	697 NFkB inh	Jurkat NFkB inh	H9c2 TAG inh	Gli-Sufu block	aSyn UTR inh	Shn3 3UTR inh	Gli antag conf	SufuKO cytotox	Wnt3a cs	others
C#CCNc1ccncc1S(=O)(=O)NC(=O)NC(C)C	-2.7	-21.5	11.0	56.9*	0.5	2.5	10.7	-5.7	4.8
C=C1C(=O)[C@@]23C[C@H]4[C@@H]5[C@@]6(C)CCC[C@@]57[C@@H]2[C@@H](O)[C@@H]1C[C@H]3[C@H]7N4C6	44.2*	47.3	·	-11.6	-9.8	-52.5	·	·	·	697 NFkB conf=37.4*
CN1CCN(Cc2ccccc2Sc2ccccc2)CC1	-13.2	-16.2	·	11.8	16.0	-1.7	·	·	·
C[C@H]1C/C=C/[C@H]2[C@H](O)[C@H](C)[C@@](C)(O)[C@H]3[C@H](Cc4ccccc4)NC(=O)[C@]32[C@H](O)/C=C/[C@](C)(O)C1	16.2	0.7	·	-9.2	24.0	12.8	·	·	·
C[C@]12CC[C@H]3C(CCC4(O)CC(O)CC[C@]34C=O)C1=CC[C@H]2c1ccc(=O)oc1 (stereo partly specified)	i	26.1	·	-3.7	81.5*	7.3	·	·	·	697 NFkB conf=i
O=C(C1CCCN(S(=O)(=O)c2cccc3nsnc23)C1)N1CCC2(CC1)OCCO2 (stereo unspecified)	-3.8	10.8	·	-1.6	·	·	·	·	·
C/C(=C\c1ccc(N(C)C)cc1)[N+](=O)[O-]	38.1*	19.4	·	-0.1	-8.4	28.5	·	·	·	697 NFkB conf=12.1
C=C1C(=O)OC2C1CCC(C)C1(O)C=CC(=O)C21C (stereo unspecified)	·	·	·	-23.2	·	62.9	·	·	·
O=C(CF)NC(NC(=S)Nc1ccccc1O)C(Cl)(Cl)Cl (stereo unspecified)	10.0	-9.9	0.3	86.7*	-25.3	5.7	16.7	20.2	-16.6
CCOc1ccc(-n2c(CC)nc3ccccc3c2=O)cc1	8.9	-3.4	-20.5	0.3	-4.2	-15.6	·	·	·
C=C1[C@@H](C)[C@H]2[C@H](Cc3ccccc3)NC(=O)[C@]23OC(=O)/C=C/[C@H](O)CCC[C@@H](C)C/C=C/[C@H]3[C@@H]1O	11.9	18.6	95.9	56.6*	108.9*	72.7	36.3	46.2*	58.0*
N#Cc1cn(C2OC(CO)C(O)C2O)c2ncnc(N)c12 (stereo unspecified)	·	·	89.8*	80.9*	·	82.5	97.9*	97.1*	-52.5
C=C1C(=O)O[C@H]2[C@H]1[C@H](OC(=O)CC(=O)O[C@@H]1C[C@@H](C)[C@@H]3C=CC(=O)[C@@]3(C)[C@H]3OC(=O)C(=C)[C@H]13)C[C@@H](C)[C@H]1C=CC(=O)[C@]12C	-76.2	18.8	13.9	51.5	10.6	84.6	44.7	34.5*	-4.3
CN1/C(=C\C=C2C(=O)NC(=O)NC2=O)C(C)(C)c2ccccc21	-11.0	-1.6	-5.6	2.7	39.8	17.6	·	·	·
COc1ccc2c3c1O[C@H]1C(=O)CC[C@H]4[C@@H](C2)N(C)CC[C@]314	29.7	-7.4	·	-1.3	·	13.4	·	·	·
C=CCn1c(O)c(C(C)=NC(C)c2ccccc2)c(=O)[nH]c1=O (stereo unspecified)	41.1*	-1.9	14.9	10.4	-5.1	-13.2	·	·	·	697 NFkB conf=30.1*
Cn1c(O)c(/C=N/N2CCCCC2)c(=O)[nH]c1=O	-9.3	8.8	·	-1.0	27.4	-16.9	·	·	·
O=C(NC[P+](=O)O)OCc1ccccc1	12.7	-4.3	4.3	-60.2	3.0	-1.1	·	·	·
CN1/C(=C\C=Nc2ccccc2)C(C)(C)c2ccccc21	-60.4	2.9	-72.1	59.4*	-38.0	69.3	59.4*	27.1*	7.4
CSCCC(c1nnnn1Cc1ccccc1)N1CCC(n2c(=O)[nH]c3ccccc32)CC1 (stereo unspecified)	·	·	·	·	·	78.8	·	·	·
CCCCCCCn1c(=O)c(C(=O)Nc2cnccn2)c(O)c2ccccc21	17.0	11.0	-18.3	31.4	44.1	·	·	·	·

From PubChem BioAssay
